Test results: the supplement of paper PMC10849652
About 8,800 targets were measured; listed, in parts, are those with a hit and a random draw of the rest. About 0.5% of all pairs of compound and target were hits. A number with no mark means an inactive call.

How the values were obtained:
Test in all cases: log2 fold change, soluble protein after heating vs DMSO (PISA); higher = thermal stabilisation; K562 lysate, 10 uM; active = over 0.2 and 3.5 SD of the protein, either way, in both replicates (recomputed)
pictilisib = compound: CS(=O)(=O)N1CCN(Cc2cc3nc(-c4cccc5[nH]ncc45)nc(N4CCOCC4)c3s2)CC1 [pictilisib]
In short: (§1)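 To prepare the extract, K562 pellets were dounce-homogenised in PBS pH 7.4 with 1 mM MgCl2, giving crude material at 1 mg/mL protein. This was treated with 10 μM compound for 30 min, then heated in aliquots for 3 min over 48°C-58°C before pooling and addition of NP-40 to 0.5% at 4°C. Centrifugation at 21,000xg for 90 min left soluble protein in the supernatant, which TMTpro 16plex LC-MS/MS quantified with equalised channel sums. Results are log-two fold changes in thermal stability compared with solvent controls, from duplicates.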

[1] = compound: C[C@H](C1=CC=C(C=C1)C(=O)NC2=C3C=CNC3=NC=C2)N
In short: as §1

duvelisib = compound: C[C@H](Nc1ncnc2nc[nH]c12)c1cc2cccc(Cl)c2c(=O)n1-c1ccccc1 [duvelisib]
In short: as §1

gandotinib = compound: Cc1cc(Nc2cc(CN3CCOCC3)c3nc(C)c(Cc4ccc(Cl)cc4F)n3n2)n[nH]1 [gandotinib]
In short: as §1

tozasertib = compound: Cc1cc(Nc2cc(N3CCN(C)CC3)nc(Sc3ccc(NC(=O)C4CC4)cc3)n2)n[nH]1 [tozasertib]
In short: as §1

bafetinib = compound: Cc1ccc(NC(=O)c2ccc(CN3CC[C@H](N(C)C)C3)c(C(F)(F)F)c2)cc1Nc1nccc(-c2cncnc2)n1 [bafetinib]
In short: as §1

[2] = compound: Cc1cccc(CC(=O)N2CCc3c2ccc(-c2cn(C)c4ncnc(N)c24)c3F)n1
In short: as §1

crizotinib = compound: C[C@@H](Oc1cc(-c2cnn(C3CCNCC3)c2)cnc1N)c1c(Cl)ccc(F)c1Cl [crizotinib]
In short: as §1

doramapimod = compound: Cc1ccc(-n2nc(C(C)(C)C)cc2NC(=O)Nc2ccc(OCCN3CCOCC3)c3ccccc23)cc1 [doramapimod]
In short: as §1

lapatinib = compound: CS(=O)(=O)CCNCc1ccc(-c2ccc3ncnc(Nc4ccc(OCc5cccc(F)c5)c(Cl)c4)c3c2)o1 [lapatinib]
In short: as §1

UniProt Q9P281, sequence (Q9P281 whole entry, looked up): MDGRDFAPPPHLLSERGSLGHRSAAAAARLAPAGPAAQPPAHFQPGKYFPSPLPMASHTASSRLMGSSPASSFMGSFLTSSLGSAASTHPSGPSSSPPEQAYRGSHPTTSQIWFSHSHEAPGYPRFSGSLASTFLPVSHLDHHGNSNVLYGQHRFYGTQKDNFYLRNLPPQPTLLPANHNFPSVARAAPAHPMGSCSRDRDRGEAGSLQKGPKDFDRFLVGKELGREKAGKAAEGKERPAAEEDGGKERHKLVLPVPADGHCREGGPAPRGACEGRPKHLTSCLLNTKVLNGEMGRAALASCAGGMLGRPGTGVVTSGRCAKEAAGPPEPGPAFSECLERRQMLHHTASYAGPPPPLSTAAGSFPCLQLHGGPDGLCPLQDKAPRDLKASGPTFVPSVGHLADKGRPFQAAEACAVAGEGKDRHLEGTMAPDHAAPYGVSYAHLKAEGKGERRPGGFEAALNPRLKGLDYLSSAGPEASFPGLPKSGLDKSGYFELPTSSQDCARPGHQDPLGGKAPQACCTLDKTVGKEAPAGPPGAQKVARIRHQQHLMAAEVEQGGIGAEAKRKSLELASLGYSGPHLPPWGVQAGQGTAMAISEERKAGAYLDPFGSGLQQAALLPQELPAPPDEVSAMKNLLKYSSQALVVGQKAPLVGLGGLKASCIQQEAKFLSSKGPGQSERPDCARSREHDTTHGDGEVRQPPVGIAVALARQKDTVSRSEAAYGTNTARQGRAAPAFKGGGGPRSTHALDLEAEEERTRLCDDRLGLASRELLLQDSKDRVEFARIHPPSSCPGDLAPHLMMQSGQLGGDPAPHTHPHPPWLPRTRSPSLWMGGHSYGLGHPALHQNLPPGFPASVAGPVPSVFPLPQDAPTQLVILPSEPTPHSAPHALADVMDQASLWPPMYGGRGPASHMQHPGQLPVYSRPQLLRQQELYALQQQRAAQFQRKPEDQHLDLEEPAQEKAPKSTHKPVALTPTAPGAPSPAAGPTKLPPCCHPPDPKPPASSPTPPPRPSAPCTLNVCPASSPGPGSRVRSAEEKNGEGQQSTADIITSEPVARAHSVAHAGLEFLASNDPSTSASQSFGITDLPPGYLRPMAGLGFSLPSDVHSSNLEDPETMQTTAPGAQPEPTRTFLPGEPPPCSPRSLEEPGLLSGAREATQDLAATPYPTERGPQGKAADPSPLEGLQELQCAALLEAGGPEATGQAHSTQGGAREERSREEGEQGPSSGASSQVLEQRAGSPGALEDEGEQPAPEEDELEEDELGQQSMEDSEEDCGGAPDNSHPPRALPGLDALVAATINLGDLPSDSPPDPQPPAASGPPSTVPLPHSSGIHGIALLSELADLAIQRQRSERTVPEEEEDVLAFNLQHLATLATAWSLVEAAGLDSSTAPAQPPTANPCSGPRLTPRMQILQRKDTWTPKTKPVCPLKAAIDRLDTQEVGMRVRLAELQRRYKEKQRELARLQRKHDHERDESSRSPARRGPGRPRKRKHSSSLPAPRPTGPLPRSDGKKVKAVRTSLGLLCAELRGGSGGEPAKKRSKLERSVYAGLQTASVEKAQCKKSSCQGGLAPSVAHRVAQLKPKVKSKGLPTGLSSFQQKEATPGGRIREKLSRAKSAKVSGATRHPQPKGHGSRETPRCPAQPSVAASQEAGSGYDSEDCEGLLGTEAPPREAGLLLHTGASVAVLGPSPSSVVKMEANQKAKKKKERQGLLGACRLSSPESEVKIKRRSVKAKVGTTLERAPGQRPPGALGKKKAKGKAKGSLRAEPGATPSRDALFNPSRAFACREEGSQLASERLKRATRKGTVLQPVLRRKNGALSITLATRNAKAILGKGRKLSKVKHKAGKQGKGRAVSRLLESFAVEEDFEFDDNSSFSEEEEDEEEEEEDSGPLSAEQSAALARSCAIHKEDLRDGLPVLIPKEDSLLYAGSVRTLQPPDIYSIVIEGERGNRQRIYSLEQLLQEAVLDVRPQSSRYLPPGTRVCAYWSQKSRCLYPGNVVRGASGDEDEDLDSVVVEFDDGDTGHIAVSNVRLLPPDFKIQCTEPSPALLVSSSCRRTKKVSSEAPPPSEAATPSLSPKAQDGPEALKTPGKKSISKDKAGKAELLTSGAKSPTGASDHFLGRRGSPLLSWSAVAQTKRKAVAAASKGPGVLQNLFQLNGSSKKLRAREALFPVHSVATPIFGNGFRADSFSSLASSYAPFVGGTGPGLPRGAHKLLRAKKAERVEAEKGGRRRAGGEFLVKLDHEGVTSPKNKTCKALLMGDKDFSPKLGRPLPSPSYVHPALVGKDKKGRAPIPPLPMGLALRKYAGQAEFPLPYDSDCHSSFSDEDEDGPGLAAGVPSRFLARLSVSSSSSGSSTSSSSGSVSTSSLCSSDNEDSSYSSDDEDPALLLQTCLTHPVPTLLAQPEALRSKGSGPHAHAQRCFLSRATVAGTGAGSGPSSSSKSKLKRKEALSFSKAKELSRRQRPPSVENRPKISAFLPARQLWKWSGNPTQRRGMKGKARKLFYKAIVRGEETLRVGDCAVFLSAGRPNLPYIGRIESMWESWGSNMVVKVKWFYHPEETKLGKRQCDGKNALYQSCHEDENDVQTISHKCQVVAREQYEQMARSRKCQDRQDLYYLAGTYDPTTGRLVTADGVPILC
UniProt P13994, sequence (P13994 whole entry, looked up): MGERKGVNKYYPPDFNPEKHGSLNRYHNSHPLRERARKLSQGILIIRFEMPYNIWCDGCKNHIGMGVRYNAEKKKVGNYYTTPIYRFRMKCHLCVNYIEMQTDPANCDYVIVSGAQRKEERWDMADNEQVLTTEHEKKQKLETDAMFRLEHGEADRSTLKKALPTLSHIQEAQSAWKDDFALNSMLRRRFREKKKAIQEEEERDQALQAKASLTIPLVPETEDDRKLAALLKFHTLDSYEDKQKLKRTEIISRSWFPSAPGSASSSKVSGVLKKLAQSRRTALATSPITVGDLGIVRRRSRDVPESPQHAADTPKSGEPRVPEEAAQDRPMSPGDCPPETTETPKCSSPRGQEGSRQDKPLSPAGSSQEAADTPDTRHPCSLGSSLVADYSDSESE
UniProt P15056, sequence (P15056 whole entry, looked up): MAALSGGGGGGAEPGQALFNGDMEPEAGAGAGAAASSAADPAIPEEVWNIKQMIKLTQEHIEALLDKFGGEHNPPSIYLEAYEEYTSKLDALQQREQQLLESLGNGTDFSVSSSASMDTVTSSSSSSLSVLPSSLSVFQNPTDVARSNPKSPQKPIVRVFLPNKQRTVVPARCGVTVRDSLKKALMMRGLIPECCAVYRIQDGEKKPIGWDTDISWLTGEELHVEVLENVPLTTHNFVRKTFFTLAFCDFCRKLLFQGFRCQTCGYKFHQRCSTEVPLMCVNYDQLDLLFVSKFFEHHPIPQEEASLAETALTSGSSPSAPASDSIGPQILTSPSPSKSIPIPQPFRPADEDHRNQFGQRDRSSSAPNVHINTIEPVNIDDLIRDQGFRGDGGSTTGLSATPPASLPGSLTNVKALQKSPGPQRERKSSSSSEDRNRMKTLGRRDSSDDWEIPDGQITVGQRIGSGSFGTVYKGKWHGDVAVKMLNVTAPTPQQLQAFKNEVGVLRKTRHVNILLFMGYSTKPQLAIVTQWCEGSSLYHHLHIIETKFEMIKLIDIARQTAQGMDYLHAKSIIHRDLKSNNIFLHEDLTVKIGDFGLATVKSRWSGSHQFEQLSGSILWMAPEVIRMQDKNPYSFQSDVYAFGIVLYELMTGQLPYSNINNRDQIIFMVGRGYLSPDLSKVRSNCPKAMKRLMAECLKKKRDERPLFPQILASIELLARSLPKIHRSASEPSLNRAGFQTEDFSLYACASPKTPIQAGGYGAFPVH
UniProt Q8IYX8, sequence (Q8IYX8 whole entry, looked up): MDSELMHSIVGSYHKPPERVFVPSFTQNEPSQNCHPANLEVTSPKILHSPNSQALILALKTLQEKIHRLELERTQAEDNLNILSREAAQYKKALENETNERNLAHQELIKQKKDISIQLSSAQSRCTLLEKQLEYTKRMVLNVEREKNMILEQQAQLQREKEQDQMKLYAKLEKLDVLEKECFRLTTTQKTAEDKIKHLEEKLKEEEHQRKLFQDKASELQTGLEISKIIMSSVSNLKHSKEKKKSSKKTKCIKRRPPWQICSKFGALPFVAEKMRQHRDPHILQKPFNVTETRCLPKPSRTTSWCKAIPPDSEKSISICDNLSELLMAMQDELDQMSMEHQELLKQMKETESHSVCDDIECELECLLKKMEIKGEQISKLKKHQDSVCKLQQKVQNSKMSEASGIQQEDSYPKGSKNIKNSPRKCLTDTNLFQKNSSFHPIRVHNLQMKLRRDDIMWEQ
UniProt Q16581, sequence (Q16581 whole entry, looked up): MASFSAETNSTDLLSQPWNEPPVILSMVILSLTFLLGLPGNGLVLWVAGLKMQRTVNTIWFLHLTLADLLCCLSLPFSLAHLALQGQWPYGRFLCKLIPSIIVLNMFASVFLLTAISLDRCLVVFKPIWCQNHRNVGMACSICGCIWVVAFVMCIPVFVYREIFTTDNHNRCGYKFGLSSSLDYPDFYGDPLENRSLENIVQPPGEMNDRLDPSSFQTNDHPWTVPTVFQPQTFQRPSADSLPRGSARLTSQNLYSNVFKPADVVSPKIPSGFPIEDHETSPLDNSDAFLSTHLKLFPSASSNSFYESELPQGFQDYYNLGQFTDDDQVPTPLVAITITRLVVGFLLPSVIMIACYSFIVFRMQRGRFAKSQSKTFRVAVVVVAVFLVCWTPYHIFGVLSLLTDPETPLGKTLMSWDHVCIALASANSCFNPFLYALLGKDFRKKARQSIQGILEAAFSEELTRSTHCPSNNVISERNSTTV
UniProt P0DMB2, sequence (P0DMB2 whole entry, looked up): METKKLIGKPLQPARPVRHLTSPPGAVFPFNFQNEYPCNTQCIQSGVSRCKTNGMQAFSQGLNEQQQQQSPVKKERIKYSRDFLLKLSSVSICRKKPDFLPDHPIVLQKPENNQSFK
UniProt A8MTT3, sequence (A8MTT3 whole entry, looked up): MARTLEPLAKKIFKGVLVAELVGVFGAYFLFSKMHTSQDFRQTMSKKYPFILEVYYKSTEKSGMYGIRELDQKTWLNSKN

Row | Target | log2 fold change (pictilisib) | log2 fold change [1] | log2 fold change (duvelisib) | log2 fold change (gandotinib) | log2 fold change (tozasertib) | log2 fold change (bafetinib) | log2 fold change [2] | log2 fold change (crizotinib) | log2 fold change (doramapimod) | log2 fold change (lapatinib)
1 | CEP128 (UniProt Q6ZU80) | -0.123 | -1.2 (active) | -0.022 | 0.331 | 0.027 | -0.043 | 0.297 |  |  | 
2 | C3AR1 (UniProt Q16581) | -0.023 | -0.025 |  | 0.043 |  | 0.111 | 0.099 | 0.02 | -0.01 | 
3 | CDCA8 (UniProt Q53HL2) | 0.072 | 0.319 | 0.031 | -0.031 | -0.047 | -0.217 | -0.128 |  |  | 
4 | BBS7 (UniProt Q8IWZ6) |  | 0.003 | 0.039 | 0.072 | 0.021 |  | -0.119 | -0.036 | 0.151 | 
5 | CDC25A (UniProt P30304) |  |  | -0.014 |  |  |  |  |  | 0.114 | -0.016
6 | C15orf39 (UniProt Q6ZRI6) | -0.04 | 0.025 | -0.049 | -0.076 | 0.097 | 0.19 | -0.055 | 0.043 | 0 | 
7 | CDK16 isoform 2 (UniProt Q00536) |  | -0.016 | 0.043 | 0.533 (active) |  | -0.007 | -0.05 | 0.063 | 0.012 | 0.046
8 | CENPV (UniProt Q7Z7K6) | 0.02 | 0.089 |  | -0.193 | 0.094 | -0.163 | -0.36 | -0.119 | -0.149 | 
9 | CEP57L1 (UniProt Q8IYX8) | 0.076 | -0.039 | -0.004 | -0.022 | -0.07 | -0.184 | 0.073 | 0.056 | 0.05 | 
10 | CEP152 (UniProt O94986) | -0.013 | -0.089 | -0.017 | 0.006 | -0.114 | -0.071 | 0.058 | -0.22 | -0.057 | 
11 | CHD9 (UniProt Q3L8U1) |  | 1.37 (active) | 0.106 | -0.111 |  |  | -0.27 | 0.055 | -0.057 | 
12 | CHD4, A0A2R8Y521 |  |  | 0.006 |  | 0.081 |  |  |  |  | 0.025
13 | CDAN1 (UniProt H3BPZ6) |  |  |  |  |  |  |  | 0.118 | 0.059 | 
14 | BMT2 (UniProt Q1RMZ1) |  | 0.116 |  | -0.124 |  |  | -0.056 |  |  | 
15 | B3GALT6 (UniProt Q96L58) | -0.047 |  | 0.045 |  |  | -0.066 |  | -0.123 | 0.1 | 
16 | BUD13 (UniProt Q9BRD0) | 0.104 | -0.053 | 0.08 | 0.045 | 0.008 | -0.134 | 0.114 | -0.044 | 0.014 | 
17 | ATXN2 (UniProt F8WB06) |  |  | 0.187 |  |  |  |  |  |  | 
18 | CDC14A isoform 2 (UniProt Q9UNH5) |  |  |  |  |  |  |  | 0.031 | 0.108 | 0.062
19 | BAHCC1 (UniProt Q9P281) |  | -0.956 (active) | 0.002 | 0.006 | 0.052 |  | 0.234 | -0.191 | 0.137 | -0.117

Row | Target | log2 fold change (pictilisib) | log2 fold change [1] | log2 fold change (duvelisib) | log2 fold change (gandotinib) | log2 fold change (tozasertib) | log2 fold change (bafetinib) | log2 fold change [2] | log2 fold change (crizotinib) | log2 fold change (doramapimod) | log2 fold change (lapatinib)
20 | CAPNS1 (UniProt K7ES78) |  |  | 0.17 |  |  |  |  | 0.158 | -0.08 | 0.162
21 | ATG4D (UniProt Q86TL0) | -0.054 |  | 0.109 |  | 0.099 | -0.056 |  | -0.031 | -0.072 | 
22 | CEBPZOS (UniProt A8MTT3) |  | -0.352 | 0.035 | -0.044 | 0.039 |  | 0.203 (active) | -0.025 | 0.177 | -0.001
23 | CCND3 (UniProt P30281) | -0.01 | -0.175 | 0.015 | -0.022 | 0.073 | 0.003 | 0.096 | -0.083 | 0.101 | 
24 | AVEN (UniProt Q9NQS1) | 0.022 | -0.462 | 0.014 | 0.262 | 0.084 | -0.097 | 0.338 | -0.08 | 0.068 | 
25 | BRAF (UniProt P15056) | -0.025 | -0.086 | 0.015 | 0.014 | -0.013 | 0.64 (active) | 0.065 | -0.099 |  | 
26 | ATG10 (UniProt Q9H0Y0) | -0.051 | 0.021 | 0.065 | -0.023 | -0.087 | 0.012 | 0.063 | -0.008 | -0.014 | 
27 | ATPSCKMT (UniProt Q6P4H8) | -0.113 |  | -0.036 |  | -0.219 | -0.034 |  | -0.039 | 0.022 | 
28 | CDK5RAP1 (UniProt Q96SZ6) | 0.184 | 0.051 | -0.044 | 0.071 | 0.015 | 0.018 | -0.009 | -0.027 | 0 | 
29 | CCDC130 (UniProt P13994) | -0.003 |  |  |  | 0.055 | -0.119 |  | -0.689 | 0.617 | 
30 | CD80 (UniProt P33681) |  | 0.395 (active) | 0.104 | -0.086 | 0.088 |  | 0.016 | -0.007 | -0.008 | 0.122
31 | BCORL1 isoform 3 (UniProt Q5H9F3) |  | -0.577 (active) | 0.1 | 0.238 | 0.049 |  | 0.475 | -0.162 | 0.117 | 
32 | CCP110 (UniProt O43303) | -0.085 |  | 0.084 |  | -0.009 | -0.053 |  | -0.006 | 0.009 | 
33 | CACUL1 (UniProt Q86Y37) |  | 0.061 | 0.044 | -0.151 | 0.094 |  | 0.08 | 0.037 | 0.029 | -0.26
34 | C8orf88 (UniProt P0DMB2) | 0.028 | 0.054 | 0.058 | -0.017 |  | -0.016 | -0.095 | 0.038 | -0.004 | 
35 | C1orf131 isoform 5 (UniProt Q8NDD1) |  | -0.16 | 0.028 | 0.076 | 0.03 |  | 0.177 | -0.006 | -0.008 | 0.065
36 | BRAF, A0A2R8Y8E0 |  |  |  |  | 0.035 |  |  |  |  | 
37 | CAD (UniProt H7BZB3) |  | 0.069 |  | 0.036 | -0.062 |  | 0.057 |  |  | 
